# The entries come from a sample that favours the strongest signals as a whole.
# Legend:
# Experiment in all cases: glycan array binding signal (z-score within array); higher = stronger binding
# Conditions in all cases: glycan notation: IUPAC condensed, linker removed
# [1] = target: Fuc(a1-2)Gal(b1-3)GalNAc(b1-3)Gal
# How it was run: (§1)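 Negative Z-scores can be read as non-binding. The Z-score is calculated within each array and then averaged across arrays of one protein sequence at different concentrations or buffers and across linkers. Arrays, 3228 in all, were curated from the Consortium for Functional Glycomics database and kept only where the protein sequence was available.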
# [2] = target: Fuc(a1-2)Gal(b1-3)GlcNAc(b1-3)GalNAc
# How it was run: as §1
# Fuc(a1-2)Gal(b1-4)Glc = target: Fuc(a1-2)Gal(b1-4)Glc
# How it was run: as §1
# [3] = target: Fuc(a1-2)Gal(b1-4)GlcNAc6S
# How it was run: as §1
# [4] = target: Fuc(a1-2)Gal(b1-4)[Fuc(a1-3)]GlcNAc(b1-2)[Fuc(a1-2)Gal(b1-4)[Fuc(a1-3)]GlcNAc(b1-4)]Man(a1-3)[Fuc(a1-2)Gal(b1-4)[Fuc(a1-3)]GlcNAc(b1-2)Man(a1-6)]Man(b1-4)GlcNAc(b1-4)GlcNAc
# How it was run: as §1
# [5] = target: Fuc(a1-2)Gal(b1-4)[Fuc(a1-3)]GlcNAc(b1-3)Gal(b1-4)[Fuc(a1-3)]GlcNAc(b1-3)Gal(b1-4)[Fuc(a1-3)]GlcNAc
# How it was run: as §1
# [6] = target: Fuc(a1-2)[Gal(a1-3)]Gal(b1-4)GlcNAc(b1-2)Man(a1-3)[Fuc(a1-2)[Gal(a1-3)]Gal(b1-4)GlcNAc(b1-2)Man(a1-6)]Man(b1-4)GlcNAc(b1-4)GlcNAc
# How it was run: as §1
# [7] = target: Fuc(a1-2)[Gal(a1-4)]Gal(b1-4)GlcNAc
# How it was run: as §1
# [8] = target: Fuc(a1-2)[GalNAc(a1-3)]Gal(b1-4)GlcNAc(b1-3)GalNAc
# How it was run: as §1
# [9] = target: Fuc(a1-3)[Gal(b1-4)]GlcNAc(b1-6)GalNAc
# How it was run: as §1
# [10] = target: Fuc(a1-3)[Gal3S(b1-4)]Glc
# How it was run: as §1
# [11] = target: Fuc(a1-3)[GalNAc(b1-4)]GlcNAc
# How it was run: as §1
# Gal(a1-3)Gal(b1-3)GlcNAc = target: Gal(a1-3)Gal(b1-3)GlcNAc
# How it was run: as §1
# [12] = target: Gal(a1-4)Gal(b1-4)GlcNAc(b1-2)Man(a1-3)[Gal(a1-4)Gal(b1-4)GlcNAc(b1-2)Man(a1-6)]Man(b1-4)GlcNAc(b1-4)GlcNAc
# How it was run: as §1
# Gal(b1-3)GalNAc = target: Gal(b1-3)GalNAc
# How it was run: as §1
# [13] = target: Gal(b1-3)GalNAc(b1-4)Gal(b1-4)Glc
# How it was run: as §1
# [14] = target: Gal(b1-3)GlcNAc(a1-6)Gal(b1-4)GlcNAc
# How it was run: as §1
# [15] = target: Gal(b1-3)GlcNAc(b1-3)Gal(b1-4)GlcNAc(b1-2)Man(a1-3)[Gal(b1-3)GlcNAc(b1-3)Gal(b1-4)GlcNAc(b1-2)Man(a1-6)]Man(b1-4)GlcNAc(b1-4)GlcNAc
# How it was run: as §1
# [16] = target: Gal(b1-3)[Fuc(a1-4)]GlcNAc(b1-3)Gal(b1-4)[Fuc(a1-3)]GlcNAc
# How it was run: as §1
# Gal(b1-4)Gal = target: Gal(b1-4)Gal
# How it was run: as §1
# [17] = target: Gal(b1-4)GlcNAc(b1-2)Man(a1-6)[GlcNAc(b1-2)Man(a1-3)]Man(b1-4)GlcNAc(b1-4)GlcNAc
# How it was run: as §1
# [18] = target: Gal(b1-4)GlcNAc(b1-3)Gal(b1-4)GlcNAc(b1-3)Gal(b1-4)GlcNAc(b1-3)Gal(b1-4)GlcNAc(b1-3)Gal(b1-4)GlcNAc(b1-2)Man(a1-3)[Gal(b1-4)GlcNAc(b1-3)Gal(b1-4)GlcNAc(b1-3)Gal(b1-4)GlcNAc(b1-3)Gal(b1-4)GlcNAc(b1-3)Gal(b1-4)GlcNAc(b1-2)Man(a1-6)]Man(b1-4)GlcNAc(b1-4)GlcNAc
# How it was run: as §1
# [19] = target: Gal(b1-4)GlcNAc(b1-3)Gal(b1-4)GlcNAc(b1-3)Gal(b1-4)GlcNAc(b1-3)Gal(b1-4)GlcNAc(b1-3)Gal(b1-4)GlcNAc(b1-2)[Gal(b1-4)GlcNAc(b1-3)Gal(b1-4)GlcNAc(b1-3)Gal(b1-4)GlcNAc(b1-3)Gal(b1-4)GlcNAc(b1-3)Gal(b1-4)GlcNAc(b1-6)]Man(a1-6)[Gal(b1-4)GlcNAc(b1-3)Gal(b1-4)GlcNAc(b1-3)Gal(b1-4)GlcNAc(b1-3)Gal(b1-4)GlcNAc(b1-3)Gal(b1-4)GlcNAc(b1-2)Man(a1-3)]Man(b1-4)GlcNAc(b1-4)[Fuc(a1-6)]GlcNAc
# How it was run: as §1
# [20] = target: Gal3S(b1-4)[Fuc(a1-3)]Glc6S
# How it was run: as §1
# Gal6S(b1-4)GlcNAc6S = target: Gal6S(b1-4)GlcNAc6S
# How it was run: as §1
# [21] = target: GalNAc(b1-4)GlcNAc(b1-2)Man
# How it was run: as §1
# GalNAc(b1-4)GlcNAc6S = target: GalNAc(b1-4)GlcNAc6S
# How it was run: as §1
# [22] = target: GalNAc3S(b1-4)[Fuc(a1-3)]GlcNAc
# How it was run: as §1
# GlcA(b1-3)Gal = target: GlcA(b1-3)Gal
# How it was run: as §1
# [23] = target: GlcNAc(a1-6)Gal(b1-4)GlcNAc
# How it was run: as §1
binder,measurement,setting,value
FimA (Actinomyces oris) (protein) MHHHHHHSSGVDLGTENLYFQSNAETPNYGNIKTDATGSLVIHKHLTGGGKDIGTPTGTAQNADDKGPAVEGVVFTAYPITDINLKDPAGWDTISNLSRTGVPDSACANPAAPTLGAHQFGTPKVSPATTKEGLATITEMPVQAYLVCETTTPGDIVQKAKPFVVTIPHPNTAAGADGQWIYDVNVYPKNEAIDVDKTIQAQKLNGYGVGSLIKFPVESTAPTLDAKSFYKYFQLKDTLDERLSEVTATDVSLEGTPLQPTDYKVETKQQTVTVTFTAEGLKKIKAAPGKKVSAVFQGKVTKAGNGAITNRAQVISDTLYAEQPPTPETPPTDPENPPTSDEVISRWGDLSIKKVDTHQQGQTKAGLQGAQFQLYKAKNAYANTCSNEKEGAPIAINGQTTLTTDAQGAIDIKGLFISDSIDGADRDNQVNAMERCYVLVETKAPAGYVLPAGNGAATPVKVKAGEETTDNVTVENTKQSVPGLPLTG,glycan array binding signal (z-score),[1],11.8
same,glycan array binding signal (z-score),[2],-0.927
same,glycan array binding signal (z-score),Fuc(a1-2)Gal(b1-4)Glc,-0.719
same,glycan array binding signal (z-score),[3],-0.627
same,glycan array binding signal (z-score),[4],-0.358
same,glycan array binding signal (z-score),[5],-0.317
same,glycan array binding signal (z-score),[6],5.11
same,glycan array binding signal (z-score),[7],5.14
same,glycan array binding signal (z-score),[8],-0.408
same,glycan array binding signal (z-score),[9],-0.64
same,glycan array binding signal (z-score),[10],-0.294
same,glycan array binding signal (z-score),[11],3.5
same,glycan array binding signal (z-score),Gal(a1-3)Gal(b1-3)GlcNAc,-0.412
same,glycan array binding signal (z-score),[12],-0.497
same,glycan array binding signal (z-score),Gal(b1-3)GalNAc,0.278
same,glycan array binding signal (z-score),[13],3.27
same,glycan array binding signal (z-score),[14],-0.165
same,glycan array binding signal (z-score),[15],-0.744
same,glycan array binding signal (z-score),[16],0.459
same,glycan array binding signal (z-score),Gal(b1-4)Gal,0.292
same,glycan array binding signal (z-score),[17],-0.044
same,glycan array binding signal (z-score),[18],3.42
same,glycan array binding signal (z-score),[19],5.1
same,glycan array binding signal (z-score),[20],3.23
same,glycan array binding signal (z-score),Gal6S(b1-4)GlcNAc6S,4.75
same,glycan array binding signal (z-score),[21],-0.783
same,glycan array binding signal (z-score),GalNAc(b1-4)GlcNAc6S,4.1
same,glycan array binding signal (z-score),[22],-0.099
same,glycan array binding signal (z-score),GlcA(b1-3)Gal,0.311
same,glycan array binding signal (z-score),[23],-1.18

# — the supplement of paper PMC8728848
